PubChem BioAssay AID1159580 (chemical genetic matrix, 2015)
Values joined by “and” are separate entries in the source; they are usually repeats but may differ in a detail not shown here. Equal entries are not always repeated. Out of some 5,500 compounds screened, about 2,000 (36%) were called active. Another 18% or so got no clear call; they are omitted. Cut-off read from the data, not from the text of the source: active = normalized growth mostly below about 0.91 (no sharp cut-off); inconclusive = no clear call, values can overlap the other calls; inactive = mostly above about 0.92. Some of the results follow.

Experiment: chemical genetic growth profiling, strain panel (AID 1159580);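 note: tested at 20 µM; growth read once vehicle control cultures reached saturation at 30 °C; 1 = growth at the plate median or of vehicle wells; lower values mean less growth of the strain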
Details: S. cerevisiae deletion strains, growth OD

Measured: normalized growth

Cc1ccccc1N1C(=O)c2cc(S(N)(=O)=O)c(Cl)cc2NC1C (stereo not drawn)
inactive: locus YAL013W, strain DEP1, stronger effect = lower value 0.989 | locus YAL021C, strain ccr4, stronger effect = lower value 1 | locus YAL026C, strain drs2, stronger effect = lower value 0.983 | locus YAL030W, strain snc1, stronger effect = lower value 0.991 | locus YBL061C, strain skt5, stronger effect = lower value 0.987 | locus YBR009C, strain hhf1, stronger effect = lower value 1 | locus YBR021W, strain FUR4, stronger effect = lower value 0.968 | locus YBR023C, strain chs3, stronger effect = lower value 0.989 | locus YBR171W, strain sec66, stronger effect = lower value 0.963 | locus YBR229C, strain ROT2, stronger effect = lower value 0.982 | locus YBR231C, strain swc5, stronger effect = lower value 0.987 | locus YBR279W, strain paf1, stronger effect = lower value 0.996 | locus YCL011C, strain gbp2, stronger effect = lower value 0.997 | locus YCL016C, strain dcc1, stronger effect = lower value 1.03 | locus YCL029C, strain bik1, stronger effect = lower value 0.979 | locus YCL069W, strain vba3, stronger effect = lower value 0.996 | locus YCR088W, strain abp1, stronger effect = lower value 0.978 | locus YDL005C, strain med2, stronger effect = lower value 0.96 | locus YDL035C, strain GPR1, stronger effect = lower value 1.01 | locus YDL040C, strain nat1, stronger effect = lower value 0.986 | locus YDL074C, strain BRE1, stronger effect = lower value 1.02 | locus YDL101C, strain DUN1, stronger effect = lower value 0.985 | locus YDL134C, strain PPH21, stronger effect = lower value 0.983 | locus YDL185W, strain tfp1, stronger effect = lower value 0.984 | locus YDL192W, strain arf1, stronger effect = lower value 0.98 | locus YDR001C, strain nth1, stronger effect = lower value 0.957 | locus YDR069C, strain doa4, stronger effect = lower value 0.96 | locus YDR101C, strain arx1, stronger effect = lower value 0.994 | locus YDR137W, strain rgp1, stronger effect = lower value 1 | locus YDR159W, strain sac3, stronger effect = lower value 0.973 | locus YDR162C, strain NBP2, stronger effect = lower value 0.994 | locus YDR195W, strain ref2 0.944 | locus YDR297W, strain sur2, stronger effect = lower value 1 | locus YDR318W, strain mcm21, stronger effect = lower value 0.99 | locus YDR334W, strain swr1, stronger effect = lower value 0.918 | locus YDR335W, strain msn5, stronger effect = lower value 0.973 | locus YDR388W, stronger effect = lower value 0.994 | locus YDR392W, strain spt3, stronger effect = lower value 1.01 | locus YDR502C, strain sam2, stronger effect = lower value 0.983 | locus YEL003W, strain gim4, stronger effect = lower value 0.978 | locus YEL037C, strain rad23, stronger effect = lower value 0.978 | locus YEL061C, strain CIN8 (second series), stronger effect = lower value 0.985 | locus YEL061C, strain CIN8, stronger effect = lower value 0.993 | locus YER015W, strain faa2, stronger effect = lower value 0.986 | locus YER016W, strain bim1, stronger effect = lower value 0.998 | locus YER110C, stronger effect = lower value 0.976 | locus YER111C, strain swi4, stronger effect = lower value 0.987 | locus YER155C, strain BEM2 (second series), stronger effect = lower value 0.99 | locus YER155C, strain BEM2, stronger effect = lower value 0.981 | locus YER167W, strain BCK2, stronger effect = lower value 0.981 | locus YFR010W, strain ubp6, stronger effect = lower value 0.968 | locus YGL078C, strain dbp3, stronger effect = lower value 0.981 | locus YGL086W, strain mad1, stronger effect = lower value 1.01 | locus YGL167C, strain pmr1, stronger effect = lower value 0.996 | locus YGL173C, strain kem1, stronger effect = lower value 1.01 | locus YGL227W, strain vid30, stronger effect = lower value 0.972 | locus YGL240W, strain doc1, stronger effect = lower value 0.995 | locus YGL248W, strain PDE1, stronger effect = lower value 1 | locus YGL253W, strain hxk2, stronger effect = lower value 0.972 | locus YGR135W, strain pre9, stronger effect = lower value 0.986 | locus YGR229C, strain SMI1, stronger effect = lower value 0.982 | locus YGR252W, strain gcn5, stronger effect = lower value 0.991 | locus YHR013C, strain ard1, stronger effect = lower value 1.02 | locus YHR027C, strain rpn1, stronger effect = lower value 0.991 | locus YHR030C, strain SLT2, stronger effect = lower value 0.987 and 0.961 | locus YHR079C, strain IRE1 (second series), stronger effect = lower value 0.997 | locus YHR079C, strain IRE1, stronger effect = lower value 0.966 | locus YHR094C, strain hxt1, stronger effect = lower value 0.99 | locus YHR129C, strain ARP1, stronger effect = lower value 0.988 | locus YHR142W, strain chs7, stronger effect = lower value 0.969 | locus YHR200W, strain rpn10, stronger effect = lower value 0.982 | locus YIL066C, strain RNR3, stronger effect = lower value 1.01 | locus YIL073C, strain SPO22, stronger effect = lower value 1.03 | locus YIL125W, strain kgd1, stronger effect = lower value 0.991 | locus YIR030C, strain dcg1, stronger effect = lower value 0.987 | locus YJL092W, strain hpr5, stronger effect = lower value 0.992 | locus YJL095W, strain BCK1 (second series), stronger effect = lower value 0.956 | locus YJL095W, strain BCK1, stronger effect = lower value 1.03 and 0.975 | locus YJL115W, strain asf1, stronger effect = lower value 0.965 | locus YJL129C, strain trk1, stronger effect = lower value 0.941 | locus YJL134W, strain LCB3, stronger effect = lower value 0.986 | locus YJL154C, strain vps35, stronger effect = lower value 0.961 | locus YJL164C, strain tpk1, stronger effect = lower value 1.03 | locus YJL166W, strain qcr8, stronger effect = lower value 0.978 | locus YJL168C, strain set2, stronger effect = lower value 0.992 | locus YJL187C, strain SWE1 (second series), stronger effect = lower value 1 | locus YJR043C, strain POL32, stronger effect = lower value 0.994 | locus YJR066W, strain TOR1, stronger effect = lower value 0.923
